From the supplement of paper PMC6555819

Each sequence was assayed on VDR:RXRa (NR concentration 270 nM, RXRa partner concentration 90 nM) (assay: PBM binding z-score (relative to random genomic background probes); higher = stronger binding; sequences stand for … in GC…GCGATTGACAGCGTAGAATGAAGG).
Procedure: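 Protein-binding microarray (Agilent 4x180K custom design, double-stranded 60-nt probes: 5' GC cap, 34-nt variable region, 24-nt constant primer region; full probe sequence given). Purified or IVT nuclear receptor:RXRα heterodimers (3:1 NR:RXRα, mostly 270:90 nM) or homodimers were incubated for 1 h in PBS with 2% milk and no ligand, then detected with Alexa488 antibodies. Fluorescence from o1-orientation probes (~5 replicates averaged) was converted to z-scores against 500 random hg19 background probes. Variable regions are seed direct-repeat (DR0–DR5) sites, all their single-nucleotide variants and half-site ablations.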

| Sequence | PBM binding z-score |
| --- | --- |
| CCTTACGGGTCCCTGACAGGTTATAGCATTTGGA | -0.165 |
| TAGCCTAGGTCATTCAGGGGCCAGAATAGAAAGC | 3.17 |
| TAGCCTAGGTGATTGGGCCAGTATAGTACGCATC | -0.57 |
| TCATATAGGTCAAAGGTGAAAGTCGGTGTGGTAA | 4.65 |
| CAAACTAGGTCACGAAAGGTCAAATTCGAATGAC | 6.93 |
| TCGAGTAGGTTACTGGGGCATTCAGGGATGAAGA | 0.313 |
| CGAACTAAGTCATCCAGGACAGTGAATACATTGA | 0.524 |
| CAAACTAGGTCAAAGGTCAACGTCGAGCCAACCA | 6.69 |
| ATCGAATGGTCGTGAGGTGAGTATACAGAAAGGC | -0.0757 |
| CGAACTAGGTCAGAGCAGGACAGTGAAGGATGAT | 0.711 |
| ATATGTAGGTTAGCTGGCGTCATTCAGACTAGGC | -0.12 |
| TCTGCTATGTCAACGATGGTCAGCTAATCTGCTA | -0.405 |
| ACTCGGAGGACAGAGGTCAGAGCTACGCCAGTGA | 2.99 |
| TCGAGTAGGTTACGGGGGCATTCTGGGATGAAGA | 3.65 |
| CGAACTAGGGCACCAGGACAGTGAAGAGGTTGGA | -0.582 |
| CATACAGGGACAGCTAGGCCAGAGTAGGGACGGC | -0.582 |
| CGTCGGAGGACAGAAGGTCAGAGCTGTCCGCTTT | 0.797 |
| ACAGACAGGTGAGTGAAGGTCACTCAGCTGGACG | 2.73 |
| CCGAGTAGGTTACGTGGGGGCATTCAGTGCGAAT | 5.48 |
| AGAATGAGGTTACCAAAGATCAGTGAAACGCTTG | 1.45 |

| Sequence | PBM binding z-score |
| --- | --- |
| CCGAGTAGGTTACGAGGGGGCATTCTGTGCGAAT | 4.89 |
| CGTCCAAGGTCAATGCTAGGTCACTGAAAGCATT | 5.55 |
| TGAATGACGTTAAAGATCAGGGAACGTGGCGTCG | -0.237 |
| CGAACTAGGTCAAAGGAAAGTGAAAGGCGACGTA | 0.89 |
| CGAACCAGGTCACCAGGACAGTGAAGAGGTTGGA | 3.17 |
| CCTACTGGGCCAAAGGTCCTTGATTCCAATGCTC | -0.303 |
| CCGAGTCGGTTACGAGGGGGCATTCAGTGCGAAT | 3.65 |
| CCTACTGGGCCAAAAAGGCCATTGATGCCGATAA | 0.326 |
| ACTCGGAGGACAAAGGTAAGAGCTACGCCAGTGA | -0.371 |
| CAAGCTAGGTCAAGAGGTCAAAGTCCGCTTCCCG | 5.9 |
| CCTTACGGGTCTAGGTTATAGCACGGGTGGTACG | -0.339 |
| ATATGCAGGTTATCGGGTCATTCAGTTTGCGCAT | 5.27 |
| ATCGAAAGGTCGACGAGGTGAGAATACACCGTTT | 5.52 |
| TCTGCTAGGTCAGGTGGTCAGCTAACGAGCTGCC | 0.132 |
| CGAACTAGGTCAAACGACAGTGAAAGGCGACGTA | 1.43 |
| CGCCCAAGGTCAGCAGGTCAGTGAAAGCGACGTG | 3.83 |
| ATATGTAGGTTAGGGTCATCCAGAAAGTAGGGAA | 4.46 |
| TCGAGTAGGTTACGGGGGCATTAAGGGATGAAGA | 3.4 |
| CCTTACGGGTCAGGAGGTTATAGCACGACGAGCG | 3.14 |
| CAAACTAGGTCAAAGGTCAAAGTTGAGCCAACCA | 6.85 |
